Source: PubChem BioAssay (Tox21)
Where “and” joins values, the source holds several entries; their conditions need not be identical. Equal entries are not always repeated. Inconclusive results are not listed. Entries that show only a call come without a potency. A number with no mark means an inactive call. Calls of active or inactive are those of the source. Calls come from the whole dose curve; as a rule, active = well fitted inhibition curve with a large enough effect in the repeat runs; inconclusive = weak or mixed curves; inactive = no such curve, though single readings can be large or run the other way.

target: Estrogen receptor (Homo sapiens) (UniProt P03372); assay: qHTS assay to identify small molecule antagonists of the estrogen receptor alpha (ER-alpha) signaling pathway using the BG1 cell line in the presence of 0.1 nM 17-beta-estradiol (AID 1259244); settings: VM7Luc4E2 (BG1) ERE-luciferase, antagonist mode, 0.1 nM E2, 22 h; series mostly up to 92.4 µM; note: nearly all actives have a fitted effect of over 50% in size
Text: National Center for Advancing Translational Sciences [NCATS]
NIH Chemical Genomics Center [NCGC]
U.S. Environmental Protection Agency [EPA]
National Institutes of Environmental Health Sciences [NIEHS]
National Toxicology Program [NTP]
U.S. Food and Drug Administration [FDA]
Estrogen receptor (ER), a member of the nuclear hormone receptor plays an important role in development, metabolic homeostasis and reproduction. Two subtypes of ER, ER-alpha and ER-beta, have similar expression patterns with some uniqueness in both types. Endocrine disrupting chemicals (EDCs) and their interactions with steroid hormone receptors like ER causes disruption of normal endocrine function. Therefore, it is important to understand the effect of environmental chemicals in ER signaling pathway. For identifying ER antagonists, VM7Luc4E2 cell line was used to screen against Tox21 compound libraries.
VM7Luc4E2 cell line (provided by Denison MS, University of California) endogenously express full-length ER-alpha and is stably transfected with a plasmid containing four estrogen responsive elements (ERE) upstream of a luciferase reporter gene. The current screening for identification of ER-alpha inhibitors against Tox21 compound libraries used lower concentration (0.1 nM) of 17beta-Estradiol as a stimulator.
Tox21 Assay Protocol Summary:
VM7Luc4E2 cells were cultured in phenol red free assay medium containing 10% charcoal stripped FBS for 5 days prior to the assay. The cells were dispensed at 4,000 cells/well in 4 uL of assay medium into white wall/solid-bottom 1536-well plates (Corning Life Sciences, Corning, NY) using a Multidrop Combi (ThermoFisher Scientific, Waltham, MA) dispenser. After the assay plates were incubated at 37C and 5% CO2 for 24 hr, 23 nL of compounds dissolved in DMSO, positive controls or DMSO only was transferred to the assay plates by a Pintool station (Kalypsys, San Diego, CA). The transfer of compounds was followed by the addition of 1 uL of 0.1 nM (final concentration) agonist (17beta-Estradiol)/assay medium using a Flying Reagent Dispenser (FRD, Aurora Discovery, San Diego, CA). The plates were incubated at 37C and 5% CO2 for 22 hr. For luciferase reporter gene assay, 4 uL of ONE-Glo reagent (Promega Corporation, Madison, WI) was added to each well using the FRD and after 30 min incubation at room temperature luminescence intensity was measured using ViewLux plate reader (PerkinElmer, Shelton, CT).
Potency is the fitted concentration of half-maximal effect.

Estrogen receptor (Homo sapiens), sequence (P03372 whole entry, looked up): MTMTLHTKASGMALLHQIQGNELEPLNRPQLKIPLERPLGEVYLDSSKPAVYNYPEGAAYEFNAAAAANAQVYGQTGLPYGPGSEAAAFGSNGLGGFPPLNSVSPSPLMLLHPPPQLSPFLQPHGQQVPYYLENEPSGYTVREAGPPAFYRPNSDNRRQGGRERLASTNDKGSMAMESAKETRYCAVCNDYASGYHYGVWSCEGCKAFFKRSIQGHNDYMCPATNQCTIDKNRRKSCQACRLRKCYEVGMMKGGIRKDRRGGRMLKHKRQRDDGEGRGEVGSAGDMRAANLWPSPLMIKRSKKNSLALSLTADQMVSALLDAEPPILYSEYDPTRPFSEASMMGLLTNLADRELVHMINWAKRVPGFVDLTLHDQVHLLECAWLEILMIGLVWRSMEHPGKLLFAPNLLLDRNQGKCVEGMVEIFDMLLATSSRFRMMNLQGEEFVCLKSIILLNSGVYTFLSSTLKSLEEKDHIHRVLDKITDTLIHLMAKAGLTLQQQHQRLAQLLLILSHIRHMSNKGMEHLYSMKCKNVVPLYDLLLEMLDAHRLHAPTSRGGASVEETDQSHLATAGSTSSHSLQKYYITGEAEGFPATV

Structure (SMILES) | Potency | activity change, negative = inhibition
O=CCCl | inactive | –
N[C@@H](Cc1ccc(Oc2cc(I)c(O)c(I)c2)c(I)c1)C(=O)O | inactive | –
O=C(NC(O)C(Cl)(Cl)Cl)NC(O)C(Cl)(Cl)Cl (stereo not given) | inactive | –
CCCN1CCC[C@@H]2Cc3[nH]ncc3C[C@H]21 | inactive | –
Cc1cc(OC(=O)N(C)C)nn1C(=O)N(C)C | inactive | –
Clc1ccc(C(Cl)(Cl)Cl)cn1 | inactive | –
O=P(O)(O)c1ccccc1 | inactive | –
CCOC(=O)Nc1cccc(OC(=O)Nc2ccccc2)c1 | inactive | –
O=[N+]([O-])CCO | inactive | –
COc1ccccc1OC | inactive | –
O=C(Cl)CCl | inactive | –
OCC(Cl)CCl (stereo not given) | inactive | –
CC(Cc1ccccc1)NCCCCl (stereo not given) | inactive | –
O=c1[nH]oc2c1CCNC2 | inactive | –
CCCCCCCCSC(=O)Oc1cc(Cl)nnc1-c1ccccc1 | inactive | –
CNC(=O)O/N=C(/CSC)C(C)(C)C | inactive | –
C(COCC1CO1)OCC1CO1 (stereo not given) | inactive | –
COc1cc(CC(C)N)cc(OC)c1OC (stereo not given) | inactive | –
C[C@H]1CCCC(=O)CCC/C=C/c2cc(O)cc(O)c2C(=O)O1 | 23.4 µM (active) and 25.2 µM (active) | –
CCCOC(=O)c1cncn1C(C)c1ccccc1 (stereo not given) | inactive | –

Structure (SMILES) | Potency | activity change, negative = inhibition
CCCCCCC(=O)CCCCCC/C=C/C[C@@H](O)[C@H](O)[C@@](N)(CO)C(=O)O | – | 5.03% [at 19 µM]
CNC(=O)Oc1ccccc1C(C)C | inactive | –
CC(C)(C)c1cc(O)ccc1O | inactive | –
Cc1cccc2sc3nncn3c12 | inactive | –
CN(C)C1CCCCC1 | inactive | –
CC[C@@H](CO)NC(=O)[C@@H]1C=C2c3cccc4[nH]cc(c34)C[C@H]2N(C)C1 | inactive | –
c1cncc([C@@H]2CCCCN2)c1 | inactive | –
CS(=O)(=O)c1ccc(C(=O)C2C(=O)CCCC2=O)c(Cl)c1COCC(F)(F)F | inactive | –
CN=CNc1ccc(C)cc1C | inactive | –
COC(=O)c1ccccc1CS(=O)(=O)NC(=O)Nc1nc(OC)cc(OC)n1 | inactive | –
CCC1(c2ccccc2)CCC(=O)NC1=O (stereo not given) | inactive | –
CC(Cc1ccccc1)NCCn1cnc2c1c(=O)n(C)c(=O)n2C (stereo not given) | inactive | –
CCCCCCCC(=O)Cl | inactive | –
CCNP(=S)(OC)O/C(C)=C/C(=O)OC(C)C (stereo not given) | inactive | –
C1CN2CCC1CC2 | inactive | –
CCC(C(N)=O)N1CCCC1=O (stereo not given) | inactive | –
Cn1c(N)nc2c3cccnc3ccc21 | inactive | –
CCCCOC(C)=O | inactive | –
O=c1[nH]c2ccccc2n1C1CCNCC1 | inactive | –
C=C(C)[C@H]1CN[C@H](C(=O)O)[C@H]1CC(=O)O | inactive | –
